Source: the supplement of paper PMC11732987, “Enantioselective OTUD7B fragment discovery through chemoproteomics screening and high-throughput optimisation” (Communications Chemistry, 2025)

Assays:
Test in all cases: log2 ratio of Biotin-Ahx-Ub-VS probe labelling (fragment/DMSO); higher = less target engagement (more negative = stronger competition), active = hit call of the paper (q ≤ 0.05, log2 ratio ≤ -1)
Conditions in all cases: compound concentration: 200 uM; treatment time: 3 h
ALG13 = target: T1, ALG13 (UniProt Q9NP73)
T1 sequence (whole entry): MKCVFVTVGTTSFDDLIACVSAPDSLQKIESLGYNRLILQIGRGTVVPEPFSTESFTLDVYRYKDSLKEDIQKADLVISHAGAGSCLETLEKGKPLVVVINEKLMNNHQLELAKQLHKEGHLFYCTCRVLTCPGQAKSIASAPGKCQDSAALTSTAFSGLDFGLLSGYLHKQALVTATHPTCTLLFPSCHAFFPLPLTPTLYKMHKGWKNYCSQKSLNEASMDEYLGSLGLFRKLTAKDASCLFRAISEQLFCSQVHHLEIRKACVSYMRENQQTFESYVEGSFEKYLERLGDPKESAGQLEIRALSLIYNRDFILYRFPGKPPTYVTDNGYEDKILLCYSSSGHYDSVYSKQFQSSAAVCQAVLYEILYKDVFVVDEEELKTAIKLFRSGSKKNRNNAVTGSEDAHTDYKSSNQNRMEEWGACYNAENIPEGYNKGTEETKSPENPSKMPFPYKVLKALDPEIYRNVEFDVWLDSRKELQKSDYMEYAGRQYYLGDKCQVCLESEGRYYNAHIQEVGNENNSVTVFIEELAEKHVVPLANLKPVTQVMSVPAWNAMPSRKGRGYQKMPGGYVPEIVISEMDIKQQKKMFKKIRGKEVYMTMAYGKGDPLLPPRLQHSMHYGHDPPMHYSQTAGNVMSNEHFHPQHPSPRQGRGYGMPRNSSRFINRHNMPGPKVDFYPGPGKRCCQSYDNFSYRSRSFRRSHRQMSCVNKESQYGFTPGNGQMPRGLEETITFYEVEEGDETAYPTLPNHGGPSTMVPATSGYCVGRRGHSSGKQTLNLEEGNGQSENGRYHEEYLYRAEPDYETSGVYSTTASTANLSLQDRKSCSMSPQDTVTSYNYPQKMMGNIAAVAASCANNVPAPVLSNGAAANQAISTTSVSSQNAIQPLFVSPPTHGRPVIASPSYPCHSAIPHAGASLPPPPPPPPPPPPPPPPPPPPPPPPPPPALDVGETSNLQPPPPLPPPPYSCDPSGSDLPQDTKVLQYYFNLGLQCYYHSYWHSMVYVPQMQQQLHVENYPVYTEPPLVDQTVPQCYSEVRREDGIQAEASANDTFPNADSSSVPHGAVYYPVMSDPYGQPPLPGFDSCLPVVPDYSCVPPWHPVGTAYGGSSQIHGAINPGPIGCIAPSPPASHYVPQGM
Outline: (§1)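 HEK293T lysate, 495 µg per sample in Tris/CHAPS/IGEPAL buffer with protease inhibitors, was treated in triplicate with fragment at 200 µM or vehicle for 3 h and then with Biotin-Ahx-Ub-VS at 0.5 µM final for 1 h. Labelled DUBs were NeutrAvidin-enriched, digested with LysC and trypsin, and run by diaPASEF LC-MS/MS. Spectronaut label-free quantities were global-median-normalised, and values are average log2 fragment/vehicle ratios by unpaired t-test on proteins with ≥2 unique peptides.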

ATXN3 = ATXN3 (UniProt P54252)
Outline: as §1

BAP1 = target: T2, BAP1 (UniProt Q92560)
T2 sequence (whole entry): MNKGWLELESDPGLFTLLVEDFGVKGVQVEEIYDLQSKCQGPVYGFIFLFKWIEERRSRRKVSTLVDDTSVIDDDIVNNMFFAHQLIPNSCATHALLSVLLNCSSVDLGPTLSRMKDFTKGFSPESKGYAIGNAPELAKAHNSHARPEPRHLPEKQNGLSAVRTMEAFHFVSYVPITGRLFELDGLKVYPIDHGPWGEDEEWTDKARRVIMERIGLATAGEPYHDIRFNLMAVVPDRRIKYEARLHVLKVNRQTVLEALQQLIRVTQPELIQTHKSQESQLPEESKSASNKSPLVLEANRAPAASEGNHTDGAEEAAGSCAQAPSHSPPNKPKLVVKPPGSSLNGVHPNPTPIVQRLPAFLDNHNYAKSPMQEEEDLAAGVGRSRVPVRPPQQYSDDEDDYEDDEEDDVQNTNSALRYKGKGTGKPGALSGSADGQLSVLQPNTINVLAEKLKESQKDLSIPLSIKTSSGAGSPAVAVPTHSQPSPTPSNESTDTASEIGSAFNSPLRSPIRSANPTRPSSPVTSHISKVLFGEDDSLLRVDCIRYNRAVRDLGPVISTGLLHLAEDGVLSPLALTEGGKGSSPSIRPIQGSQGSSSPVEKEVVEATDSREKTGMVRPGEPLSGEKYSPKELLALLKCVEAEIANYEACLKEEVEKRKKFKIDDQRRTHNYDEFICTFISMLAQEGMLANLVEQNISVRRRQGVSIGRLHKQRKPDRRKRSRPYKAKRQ
Outline: as §1

EIF3F = EIF3F (UniProt O00303)
Outline: as §1

EIF3H = EIF3H (UniProt O15372)
Outline: as §1

FAM105A = target: T3, FAM105A (UniProt Q9NUU6)
T3 sequence (whole entry): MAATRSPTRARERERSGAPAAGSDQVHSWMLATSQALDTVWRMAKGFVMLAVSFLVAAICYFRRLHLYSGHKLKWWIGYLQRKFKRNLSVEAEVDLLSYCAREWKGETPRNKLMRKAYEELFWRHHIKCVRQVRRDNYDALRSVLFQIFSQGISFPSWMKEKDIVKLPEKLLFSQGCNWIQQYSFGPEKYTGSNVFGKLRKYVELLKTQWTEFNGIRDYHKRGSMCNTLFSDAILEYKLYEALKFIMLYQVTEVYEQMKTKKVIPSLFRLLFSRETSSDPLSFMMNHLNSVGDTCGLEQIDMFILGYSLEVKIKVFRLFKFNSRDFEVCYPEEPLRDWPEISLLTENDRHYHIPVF
Outline: as §1

OTUB1 = OTUB1 (UniProt Q96FW1)
Outline: as §1

OTUD4 = target: T4, OTUD4 (UniProt Q01804)
T4 sequence (whole entry): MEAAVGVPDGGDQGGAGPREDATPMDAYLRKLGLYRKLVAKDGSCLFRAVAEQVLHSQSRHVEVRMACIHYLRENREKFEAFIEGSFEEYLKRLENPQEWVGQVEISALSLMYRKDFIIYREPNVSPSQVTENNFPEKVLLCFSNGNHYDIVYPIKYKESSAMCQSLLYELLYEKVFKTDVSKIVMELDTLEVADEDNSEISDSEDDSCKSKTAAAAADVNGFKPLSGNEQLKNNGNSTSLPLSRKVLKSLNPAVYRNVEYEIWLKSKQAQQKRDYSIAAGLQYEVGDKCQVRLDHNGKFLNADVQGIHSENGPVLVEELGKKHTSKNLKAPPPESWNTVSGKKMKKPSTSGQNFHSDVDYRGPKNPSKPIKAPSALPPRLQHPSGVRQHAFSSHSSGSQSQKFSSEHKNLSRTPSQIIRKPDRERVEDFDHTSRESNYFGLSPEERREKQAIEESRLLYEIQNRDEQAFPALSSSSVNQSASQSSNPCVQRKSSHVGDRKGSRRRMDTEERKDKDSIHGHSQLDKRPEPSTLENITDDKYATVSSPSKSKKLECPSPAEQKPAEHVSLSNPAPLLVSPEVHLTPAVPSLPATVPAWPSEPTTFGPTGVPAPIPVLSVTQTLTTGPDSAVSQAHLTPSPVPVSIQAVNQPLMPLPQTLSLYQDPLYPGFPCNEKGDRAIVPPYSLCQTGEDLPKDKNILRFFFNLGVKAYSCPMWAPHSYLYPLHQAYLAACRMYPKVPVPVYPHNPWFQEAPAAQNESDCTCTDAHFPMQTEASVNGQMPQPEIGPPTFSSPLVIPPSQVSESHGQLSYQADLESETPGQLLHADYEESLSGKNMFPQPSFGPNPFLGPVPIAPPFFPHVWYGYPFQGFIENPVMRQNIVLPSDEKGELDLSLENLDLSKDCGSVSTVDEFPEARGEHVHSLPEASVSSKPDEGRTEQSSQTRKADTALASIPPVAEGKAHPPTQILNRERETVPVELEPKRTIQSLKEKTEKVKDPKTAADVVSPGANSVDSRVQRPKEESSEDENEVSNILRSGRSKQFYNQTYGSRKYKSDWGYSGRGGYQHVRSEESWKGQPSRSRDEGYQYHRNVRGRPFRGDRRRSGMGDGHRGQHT
Outline: as §1

OTUD5 = target: T5, OTUD5 (UniProt Q96G74)
T5 sequence (whole entry): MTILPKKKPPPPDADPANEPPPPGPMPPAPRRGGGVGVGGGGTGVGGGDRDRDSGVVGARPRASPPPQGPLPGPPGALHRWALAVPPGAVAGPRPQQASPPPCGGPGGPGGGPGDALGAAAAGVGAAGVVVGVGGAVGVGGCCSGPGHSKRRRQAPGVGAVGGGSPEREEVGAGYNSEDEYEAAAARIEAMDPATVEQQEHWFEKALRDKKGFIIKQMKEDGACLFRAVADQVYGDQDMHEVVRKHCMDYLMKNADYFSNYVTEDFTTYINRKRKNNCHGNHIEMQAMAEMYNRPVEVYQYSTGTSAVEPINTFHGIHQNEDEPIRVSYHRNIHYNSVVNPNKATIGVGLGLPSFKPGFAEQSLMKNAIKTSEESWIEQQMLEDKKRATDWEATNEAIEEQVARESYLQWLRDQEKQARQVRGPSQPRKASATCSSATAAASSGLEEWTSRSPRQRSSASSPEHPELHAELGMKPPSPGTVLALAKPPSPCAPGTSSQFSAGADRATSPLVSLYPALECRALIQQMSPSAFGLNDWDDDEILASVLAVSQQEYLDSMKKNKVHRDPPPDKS
Outline: as §1

Measured: log2 ratio of Biotin-Ahx-Ub-VS probe labelling

Chain of ATXN3 (P54252 whole entry): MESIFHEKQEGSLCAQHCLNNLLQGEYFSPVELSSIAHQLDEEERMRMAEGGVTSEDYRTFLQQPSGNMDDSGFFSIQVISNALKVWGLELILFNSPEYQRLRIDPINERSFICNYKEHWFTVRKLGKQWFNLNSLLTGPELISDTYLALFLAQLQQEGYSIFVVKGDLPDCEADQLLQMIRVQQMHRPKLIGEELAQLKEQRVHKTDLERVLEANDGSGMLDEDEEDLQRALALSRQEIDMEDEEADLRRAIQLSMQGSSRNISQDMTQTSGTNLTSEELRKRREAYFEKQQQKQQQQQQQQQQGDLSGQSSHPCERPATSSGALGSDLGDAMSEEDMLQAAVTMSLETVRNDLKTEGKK
Chain of EIF3F (O00303 whole entry): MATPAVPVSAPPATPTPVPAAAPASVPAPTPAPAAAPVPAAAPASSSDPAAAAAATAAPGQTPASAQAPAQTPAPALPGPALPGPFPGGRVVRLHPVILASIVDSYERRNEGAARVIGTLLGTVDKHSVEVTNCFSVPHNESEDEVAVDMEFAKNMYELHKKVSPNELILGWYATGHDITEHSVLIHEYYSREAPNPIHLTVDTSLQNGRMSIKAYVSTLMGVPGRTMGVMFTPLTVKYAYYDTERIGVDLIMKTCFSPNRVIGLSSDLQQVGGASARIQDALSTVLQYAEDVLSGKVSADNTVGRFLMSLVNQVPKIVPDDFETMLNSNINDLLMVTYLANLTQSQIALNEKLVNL
Chain of OTUB1 (Q96FW1 whole entry): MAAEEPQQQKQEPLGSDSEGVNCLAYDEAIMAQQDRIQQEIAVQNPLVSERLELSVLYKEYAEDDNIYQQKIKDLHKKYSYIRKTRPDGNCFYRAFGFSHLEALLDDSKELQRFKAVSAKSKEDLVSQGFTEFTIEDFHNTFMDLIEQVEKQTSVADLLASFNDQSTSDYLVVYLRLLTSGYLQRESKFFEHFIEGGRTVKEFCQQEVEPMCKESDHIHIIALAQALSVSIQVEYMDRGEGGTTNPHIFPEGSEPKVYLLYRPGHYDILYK
Chain of EIF3H (O15372 whole entry): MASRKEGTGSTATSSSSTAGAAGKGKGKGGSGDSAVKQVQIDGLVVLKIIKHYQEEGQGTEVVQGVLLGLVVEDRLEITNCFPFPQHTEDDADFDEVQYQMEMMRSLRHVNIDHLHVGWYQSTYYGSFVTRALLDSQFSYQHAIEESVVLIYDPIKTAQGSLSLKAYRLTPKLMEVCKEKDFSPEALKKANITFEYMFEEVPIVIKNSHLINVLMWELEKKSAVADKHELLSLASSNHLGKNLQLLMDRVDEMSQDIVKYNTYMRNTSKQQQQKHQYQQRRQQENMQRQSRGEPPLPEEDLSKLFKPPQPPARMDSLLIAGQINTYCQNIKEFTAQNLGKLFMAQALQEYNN

O=C(CN1CCN(C(=O)CCl)CC1)Nc1cccc(F)c1
inactive: ALG13 -0.606 | ATXN3 -0.412 | BAP1 -0.967 | EIF3F -0.00546 | EIF3H 0.149 | FAM105A 0.21 | OTUB1 -0.291 | OTUD4 -0.422 | OTUD5 -0.511
